The values that follow come from the supplement of paper PMC10981050.

Test in all cases: cell viability relative to vehicle control; higher = less cytotoxic
Holding throughout (details): 10 µM

The subject of assay [1] is K562. In outline:
(§1)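 Each screen used CRISPR-edited mutant and wild-type clones from four leukaemia lines. Compounds were acoustically dispensed at a single 10 µM dose, and CellTiter-Glo luminescence was read after 48 h with the supernatant first removed. Viability was analysed in Genedata Screener and given as percent of the on-plate vehicle control.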

The test system of assay [2] is MARIMO. In outline: as §1
In assay [3] the test system is MOLM14. The procedure, abridged:
as §1

Assay [4] relates to OCI-AML2. In outline: as §1

The cell viability is a read-out of living cells in per cent, often relative to untreated cells.

Several values for one entry are separate records, joined by “and”; a condition that tells them apart may be missing. Equal values may be shown once. Where a name gives a salt, the structure may show the parent alone.

Take `OC1COC(O)C(O)C1O` (stereo not drawn) [L(+)-Arabinose]: the cell viability in assay [1] (SRSF2 genotype: SRSF2 P95H/wt) is 102% and 92.9%; in assay [1] (SRSF2 genotype: SRSF2 wt/wt), 96.7%; in assay [2] (SRSF2 genotype: SRSF2 P95H/wt), 108%; in assay [2] (SRSF2 genotype: SRSF2 wt/wt) it was 112%; in assay [3] (SRSF2 genotype: SRSF2 P95H/wt), 95.5%; in assay [3] (SRSF2 genotype: SRSF2 wt/wt), 101%. The cell viability is 87.3% in assay [4] (SRSF2 genotype: P95H/wt) and 113% in assay [4] (SRSF2 genotype: wt/wt).
As for `CC1CCC2(C(=O)OC3OC(CO)C(O)C(O)C3O)CCC3(C)C(=CCC4C5(C)CCC(OC6OCC(O)C(O)C6O)C(C)(C)C5CCC43C)C2C1(C)O` (stereo not given) [Ziyu-glycoside I], the cell viability in assay [1] (SRSF2 genotype: SRSF2 P95H/wt) was 103% and 96.8%; in assay [1] (SRSF2 genotype: SRSF2 wt/wt), 99.4%; in assay [2] (SRSF2 genotype: SRSF2 P95H/wt), 101%; in assay [2] (SRSF2 genotype: SRSF2 wt/wt) it was 99.9%; in assay [3] (SRSF2 genotype: SRSF2 P95H/wt), 107%; in assay [3] (SRSF2 genotype: SRSF2 wt/wt), 105%. The cell viability in assay [4] (SRSF2 genotype: P95H/wt) is 99%; in assay [4] (SRSF2 genotype: wt/wt), 100%.
As for `O=c1cc(-c2ccccc2)oc2cc(O[C@@H]3O[C@H](CO[C@@H]4O[C@H](CO)[C@@H](O)[C@H](O)[C@H]4O)[C@@H](O)[C@H](O)[C@H]3O)c(O)c(O)c12` [Oroxin B], the cell viability was 101% and 105% in assay [1] (SRSF2 genotype: SRSF2 P95H/wt); 98.7% in assay [1] (SRSF2 genotype: SRSF2 wt/wt); 102% in assay [2] (SRSF2 genotype: SRSF2 P95H/wt); 104% in assay [2] (SRSF2 genotype: SRSF2 wt/wt); 112% in assay [3] (SRSF2 genotype: SRSF2 P95H/wt); 107% in assay [3] (SRSF2 genotype: SRSF2 wt/wt). Besides, the cell viability was determined as 95.6% in assay [4] (SRSF2 genotype: P95H/wt) and 98.6% in assay [4] (SRSF2 genotype: wt/wt).
On to `COC(=O)C1=CO[C@@H](O[C@@H]2O[C@H](CO)[C@@H](O)[C@H](O)[C@H]2O)[C@@H]2C(CO)=CC[C@H]12` [Geniposide], for which the cell viability in assay [1] (SRSF2 genotype: SRSF2 P95H/wt) is 98.8% and 85.3%; in assay [1] (SRSF2 genotype: SRSF2 wt/wt) it was 87.9%; in assay [2] (SRSF2 genotype: SRSF2 P95H/wt), 84.1%; in assay [2] (SRSF2 genotype: SRSF2 wt/wt), 100%; in assay [3] (SRSF2 genotype: SRSF2 P95H/wt), 94.9%; in assay [3] (SRSF2 genotype: SRSF2 wt/wt), 92.3%. The cell viability in assay [4] (SRSF2 genotype: P95H/wt) was 99.6%; in assay [4] (SRSF2 genotype: wt/wt), 89.8%.
Take `COC1CCN(C(=O)c2cc(Cc3n[nH]c(=O)c4ccccc34)ccc2F)CC1`: the cell viability is 78.6% and 83.8% in assay [1] (SRSF2 genotype: SRSF2 P95H/wt); 86% in assay [1] (SRSF2 genotype: SRSF2 wt/wt); 81.5% in assay [2] (SRSF2 genotype: SRSF2 P95H/wt); 97.1% in assay [2] (SRSF2 genotype: SRSF2 wt/wt); 57.9% in assay [3] (SRSF2 genotype: SRSF2 P95H/wt); 34.7% in assay [3] (SRSF2 genotype: SRSF2 wt/wt). Also, the cell viability is 51.2% in assay [4] (SRSF2 genotype: P95H/wt) and 62.1% in assay [4] (SRSF2 genotype: wt/wt).
On to `Nc1c(Br)cc(Br)cc1CN[C@H]1CC[C@H](O)CC1` [Ambroxol], for which the cell viability in assay [1] (SRSF2 genotype: SRSF2 P95H/wt) is 97.6% and 99.3%; in assay [1] (SRSF2 genotype: SRSF2 wt/wt) it was 98.9%; in assay [2] (SRSF2 genotype: SRSF2 P95H/wt), 96.2%; in assay [2] (SRSF2 genotype: SRSF2 wt/wt), 96.7%; in assay [3] (SRSF2 genotype: SRSF2 P95H/wt) it was 101%; in assay [3] (SRSF2 genotype: SRSF2 wt/wt), 102%. In addition, the cell viability was found to be 104% in assay [4] (SRSF2 genotype: P95H/wt) and 112% in assay [4] (SRSF2 genotype: wt/wt).
For `NCc1c[nH]c(=S)n1[C@H]1CCc2c(F)cc(F)cc2C1` [Nepicastat hydrochloride], the cell viability in assay [1] (SRSF2 genotype: SRSF2 P95H/wt) was 100% and 97.2%; in assay [1] (SRSF2 genotype: SRSF2 wt/wt) it was 96.6%; in assay [2] (SRSF2 genotype: SRSF2 P95H/wt) it was 92.2%; in assay [2] (SRSF2 genotype: SRSF2 wt/wt) it was 97.4%; in assay [3] (SRSF2 genotype: SRSF2 P95H/wt) it was 88.4%; in assay [3] (SRSF2 genotype: SRSF2 wt/wt) it was 101%. Besides, the cell viability was determined as 101% in assay [4] (SRSF2 genotype: P95H/wt) and 103% in assay [4] (SRSF2 genotype: wt/wt).
As to `CCC1=C(C)CN(C(=O)NCCc2ccc(S(=O)(=O)NC(=O)N[C@H]3CC[C@H](C)CC3)cc2)C1=O` [Glimepiride], the cell viability in assay [1] (SRSF2 genotype: SRSF2 P95H/wt) is 101% and 82.6%; in assay [1] (SRSF2 genotype: SRSF2 wt/wt), 93.7%; in assay [2] (SRSF2 genotype: SRSF2 P95H/wt), 91.7%; in assay [2] (SRSF2 genotype: SRSF2 wt/wt), 116%; in assay [3] (SRSF2 genotype: SRSF2 P95H/wt), 94.6%; in assay [3] (SRSF2 genotype: SRSF2 wt/wt) it was 92.4%. Besides, the cell viability in assay [4] (SRSF2 genotype: P95H/wt) stood at 97.3%; in assay [4] (SRSF2 genotype: wt/wt), 105%.
Take `COc1ccc(CNc2nc(N3CCC[C@H]3CO)ncc2C(=O)NCc2ncccn2)cc1Cl` [Avanafil]: the cell viability in assay [1] (SRSF2 genotype: SRSF2 P95H/wt) was 96.2% and 96.6%; in assay [1] (SRSF2 genotype: SRSF2 wt/wt), 98.8%; in assay [2] (SRSF2 genotype: SRSF2 P95H/wt) it was 104%; in assay [2] (SRSF2 genotype: SRSF2 wt/wt), 106%; in assay [3] (SRSF2 genotype: SRSF2 P95H/wt), 103%; in assay [3] (SRSF2 genotype: SRSF2 wt/wt) it was 104%. For the same molecule, the cell viability in assay [4] (SRSF2 genotype: P95H/wt) was 102%; in assay [4] (SRSF2 genotype: wt/wt) it was 105%.
As for `Cn1c(N2CCCCS2(=O)=O)nc(C(=O)NCc2ccc(F)cc2)c(O)c1=O`, the cell viability in assay [1] (SRSF2 genotype: SRSF2 P95H/wt) came out at 110%; in assay [1] (SRSF2 genotype: SRSF2 wt/wt), 113%; in assay [2] (SRSF2 genotype: SRSF2 P95H/wt), 108%; in assay [2] (SRSF2 genotype: SRSF2 wt/wt), 115%; in assay [3] (SRSF2 genotype: SRSF2 P95H/wt), 112%; in assay [3] (SRSF2 genotype: SRSF2 wt/wt), 111%. The values for the cell viability in assay [4] (SRSF2 genotype: P95H/wt) and in assay [4] (SRSF2 genotype: wt/wt) were 112% and 102%, respectively.
